Measured values taken from ChEMBL document CHEMBL4513216, “Probing the Open Global Health Chemical Diversity Library for Multistage-Active Starting Points for Next-Generation Antimalarials” (ACS Infect Dis, 2020).
The campaign covered roughly 69,000 compounds. About 8,600 (12%) showed an effect of 50% or more. Shown is part of a subset that was picked to be rich in strong results.

The molecules below were run on Plasmodium berghei (assay: Screen against P. berghei liver stage (PbLuc), transformed with Luciferase, at 10uM). Conditions: tested at 10 uM.
Format: functional, HepG2
With Cn1ncc2c(N3CCC3)nc(-c3ccncc3)nc21 the INHIBITION was -3.83%.
Molecule CN(Cc1nnc2n1CCC2)C(=O)c1ccc2c(c1)OCO2 has an INHIBITION of 16.8%.
With COCCN(CCOC)C(=O)c1cccc(Cn2nc(C)cc2C)c1 the INHIBITION was 11.1%.
COC(=O)N1CC[C@@]2(C1)[C@H](OC)CN(c1ccccc1)S2(=O)=O showed an INHIBITION of 31.3%.
CCc1nnc2n1CCN(C(=O)c1ccc3cc[nH]c3c1)C2 showed an INHIBITION of -7.53%.
Cn1cc(CN2CCCC23CCN(C(=O)c2cccn2C)CC3)cn1 showed an INHIBITION of 66%.
O=C1CC[C@@H]2[C@@H](CCN2C(=O)c2ccsc2)N1Cc1ccncc1 showed an INHIBITION of 63.7%.
For CN(C)[C@@H]1CN(C(=O)c2ccc(C#N)cc2)[C@@H]2CCCO[C@H]12, the INHIBITION was -73.3%.
c1cnc(N2C[C@H]3CCN(CC4CC4)C[C@H]3C2)cn1 showed an INHIBITION of 58.4%.
In the case of CC(=O)c1c(C)nn(CC(=O)N2Cc3cnc(CC(C)C)nc3C2)c1C, the INHIBITION is reported as 27.9%.
Work on CC(C)C(C(=O)N1CCCN(Cc2nccn2C)CC1)N1CCCC1 (centres undefined) yielded an INHIBITION of 11.6%.
With Cc1ccc(N2CC3(CCN(Cc4nccn4C)C3)CC2=O)s1 (centres undefined) the INHIBITION was 15.9%.
With Cc1ccc(C2CN(C(=O)c3c(C)cc(C)[nH]c3=O)CCO2)c(C)c1 (centres undefined) the INHIBITION was 55%.
Molecule Cc1cc(CN(C)CC(c2cccs2)N2CCOCC2)on1 (centres undefined) has an INHIBITION of -48.4%.
In the case of Cc1cc(=O)[nH]c(=O)n1COCCOCc1ccccc1, the INHIBITION is reported as 8.41%.
For CN(C)C(=O)c1cn2cc(-c3cccc(Cl)c3)n(CC3CC3)c(=O)c2n1, the INHIBITION was 17.8%.
In the case of Cc1cccc2c1cnn2CCCNC(=O)CCCC(=O)O, the INHIBITION is reported as 60.1%.
Cn1cnc2c1C(COCC1CC1)CN(C(=O)c1cscn1)C2 (centres undefined) was tested, and the INHIBITION was 58.8%.
For Cc1nc(N[C@H]2COC[C@@H]2N2CCCC2)c2cnn(C)c2n1, the INHIBITION was 32.7%.
Molecule Cc1cnn(CC2CCCN2C(=O)CCc2ccc3c(c2)OCO3)c1 (centres undefined) has an INHIBITION of 9.64%.
Cc1nc(O)cc(CN2C[C@H](NC(=O)C3CCC3)[C@@H](C3CC3)C2)n1 was tested, and the INHIBITION was 18.9%.
For COCCCN1Cc2cccc(NC(=O)c3cc(F)cc(F)c3)c2C1, the INHIBITION was 45.7%.
Work on COc1ccccc1-c1c[nH]c(C2CCCN2)n1 (centres undefined) yielded an INHIBITION of -33.3%.
For CCCN(CC)C(=O)c1cc2c(c3ccccc3n2C)n1C(=O)N(C)C, the INHIBITION was 11.9%.
CSCc1cc(F)ccc1CNCc1ccncc1 showed an INHIBITION of 24.2%.
Molecule NC(=O)N1Cc2nccn2CC(Cn2ncccc2=O)C1 (centres undefined) has an INHIBITION of 61.9%.
Work on CS(=O)(=O)N1CCO[C@@H]2CCN(C(=O)c3cccs3)CC[C@H]21 yielded an INHIBITION of 31.9%.
For CN(C)C(=O)c1cc(-c2cnc(N)nc2)nc2cc(F)ccc12, the INHIBITION was 60.2%.
With CCOCCNC(=O)c1cccnc1N1CCCC1c1ccccn1 (centres undefined) the INHIBITION was -31%.
Cn1ncc2c1C(COCC1CC1)CN(C(=O)c1cscn1)C2 (centres undefined) showed an INHIBITION of 34.6%.
With Cc1cc(C)c(C#N)c(N2CCC3(CCCN(CCO)C3=O)C2)n1 (centres undefined) the INHIBITION was -17.2%.
Cc1cnc(N2CCC3(CC2)CC3C(=O)NCC2CC2)nc1 (centres undefined) showed an INHIBITION of 16.9%.
Work on CCS(=O)(=O)N1CCc2ncnc(C)c2CC1 yielded an INHIBITION of 42.3%.
With CCOC1COC2(CCN(S(=O)(=O)c3ccc(F)cc3)CC2)C1 (centres undefined) the INHIBITION was 45.7%.
In the case of CCc1nc(C2CCCN(C(=O)c3ccc4[nH]cnc4c3)C2)no1 (centres undefined), the INHIBITION is reported as 5.7%.
Cc1ccc(NC2CCN(C(=O)c3ccc(Cl)cc3F)CC2)nn1 was tested, and the INHIBITION was 37.9%.
CC(C)(C)NC(=O)c1ccc(COCC(F)(F)F)o1 was tested, and the INHIBITION was 14.2%.
In the case of CC(=O)N1CCC(c2cncc(Oc3ccccc3)n2)CC1, the INHIBITION is reported as 41.5%.
Cc1cc(CN2CCN(CC(O)c3ccccc3)CC2)no1 (centres undefined) was tested, and the INHIBITION was 36.4%.
Work on COc1cc(-c2n[nH]c(CC#N)n2)cc(OC)c1OC yielded an INHIBITION of 12.7%.
In the case of CCc1cc(=O)[nH]c(-n2nc(C3CC3)cc2NC(=O)C2CC2)n1, the INHIBITION is reported as 91%.
CNC(=O)CN(C(=O)c1ccccc1)[C@H]1C[C@H]2CCOC[C@H]2C1 showed an INHIBITION of 8.61%.
CCc1ccccc1CN1CCC(N2CCCC2=O)CC1 was tested, and the INHIBITION was -0.87%.
Cc1nc(C(C)Nc2ncnc3c2CCNCC3)c(C)s1 (centres undefined) was tested, and the INHIBITION was -10.9%.
In the case of CC(C)NC(=O)N1CCC2(CC1)CC[C@@]1(C(=O)N(C)C)CN(C)C[C@@H]21, the INHIBITION is reported as 67.5%.
Molecule CN(Cc1cccc(O)c1)C(=O)Nc1cccnc1N1CCCC1 has an INHIBITION of 33.3%.
Molecule N#Cc1ccccc1OCCN1CCC(N2CCNC2=O)CC1 has an INHIBITION of 24%.
COCCNC(=O)N1CCOCC1c1c(C)nn(C)c1C (centres undefined) was tested, and the INHIBITION was 51%.
Molecule O=C(COC1CCCCC1)NS(=O)(=O)c1ccc2c(c1)OCCCO2 has an INHIBITION of 10%.
For COC[C@]1(O)CCN(C2CCN(c3ccc(Cl)cc3)CC2)CC1(C)C, the INHIBITION was 29.4%.
Cn1c(=O)c2c(n3ncnc13)NC(=O)CC2c1ccc(F)cc1 (centres undefined) showed an INHIBITION of 54%.
O=C(CN1CC(c2ccccc2)CC1=O)NCc1cc2n(n1)CCNC2 (centres undefined) was tested, and the INHIBITION was 17.3%.
In the case of Cc1nonc1C1CCCN1Cc1ccc(C(=O)Nc2nccs2)cc1 (centres undefined), the INHIBITION is reported as 56.6%.
Cc1cccc2[nH]c(C3CCCN(Cc4ccccc4C(=O)O)C3)nc12 (centres undefined) gave an INHIBITION of 37.6%.
With Cc1cc(NC(=O)NC2CCCc3c2cnn3CCO)n(C)n1 (centres undefined) the INHIBITION was -39.9%.
In the case of CC(C)N1CCC(c2ccnc3c(C(=O)N4CCCC4)ncn23)CC1, the INHIBITION is reported as 60%.
Work on COc1ccccc1CNC(=O)Cn1nc(-c2ccc(F)cc2)oc1=O yielded an INHIBITION of -16.1%.
Work on c1cncc(OC[C@@H]2CCC[C@@]23CNCCO3)c1 yielded an INHIBITION of -2.27%.
For CCc1noc(CN2CCCN(C(C)=O)CC2)n1, the INHIBITION was 25.6%.
CC(C)(C)C(=O)N1CCC(n2nc(-c3ccco3)ccc2=O)CC1 showed an INHIBITION of -4.51%.
OCC1CCCN1c1cc(NCc2cccs2)ncn1 (centres undefined) was tested, and the INHIBITION was 31.3%.
For CNC(=O)c1cc2c(nc1N(C)C)CCN(C)CC2, the INHIBITION was 13.3%.
Work on O=C1NCCN(C(=O)CCN2CCCO2)C1c1cccc(F)c1 (centres undefined) yielded an INHIBITION of 5.15%.
Molecule CS(=O)(=O)N[C@@H]1CCO[C@]2(CCN(C(=O)c3cscn3)C2)C1 has an INHIBITION of 35.7%.
COc1ccnc(N2C[C@@H](NS(=O)(=O)N(C)C)[C@H](C(C)C)C2)n1 showed an INHIBITION of -15.6%.
OCCOCc1ncn2c1CN(Cc1cccs1)CCC2 showed an INHIBITION of 21.8%.
In the case of Cc1cnc(N2CC[C@H]3[C@@H]2CCC(=O)N3c2ccccc2)nc1, the INHIBITION is reported as 2.7%.
CN(CCNc1cc(N2CCCC2CO)ncn1)Cc1ccccc1 (centres undefined) was tested, and the INHIBITION was -21.2%.
In the case of CC(C)N(C)Cc1noc2c1CN(C(=O)c1ccsc1)CC2, the INHIBITION is reported as -18.5%.
